Out of some 310,000 compounds screened, about 14,000 (4.5%) showed an effect of 50% or more. The effect is printed as a negative number. Many of the other results were omitted from the sample, so strong results are more common in it than they were.
biological target: human ether-à-go-go-related gene (hERG) potassium channel (human, UniProt Q12809); assay: primary screen, population patch clamp on CHO cells stably expressing hERG; higher = less effect of the substance
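Also: peak tail current of the secondary pulse compared with the same well before compound.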

Chain of human ether-à-go-go-related gene (hERG) potassium channel (Q12809 whole entry, looked up): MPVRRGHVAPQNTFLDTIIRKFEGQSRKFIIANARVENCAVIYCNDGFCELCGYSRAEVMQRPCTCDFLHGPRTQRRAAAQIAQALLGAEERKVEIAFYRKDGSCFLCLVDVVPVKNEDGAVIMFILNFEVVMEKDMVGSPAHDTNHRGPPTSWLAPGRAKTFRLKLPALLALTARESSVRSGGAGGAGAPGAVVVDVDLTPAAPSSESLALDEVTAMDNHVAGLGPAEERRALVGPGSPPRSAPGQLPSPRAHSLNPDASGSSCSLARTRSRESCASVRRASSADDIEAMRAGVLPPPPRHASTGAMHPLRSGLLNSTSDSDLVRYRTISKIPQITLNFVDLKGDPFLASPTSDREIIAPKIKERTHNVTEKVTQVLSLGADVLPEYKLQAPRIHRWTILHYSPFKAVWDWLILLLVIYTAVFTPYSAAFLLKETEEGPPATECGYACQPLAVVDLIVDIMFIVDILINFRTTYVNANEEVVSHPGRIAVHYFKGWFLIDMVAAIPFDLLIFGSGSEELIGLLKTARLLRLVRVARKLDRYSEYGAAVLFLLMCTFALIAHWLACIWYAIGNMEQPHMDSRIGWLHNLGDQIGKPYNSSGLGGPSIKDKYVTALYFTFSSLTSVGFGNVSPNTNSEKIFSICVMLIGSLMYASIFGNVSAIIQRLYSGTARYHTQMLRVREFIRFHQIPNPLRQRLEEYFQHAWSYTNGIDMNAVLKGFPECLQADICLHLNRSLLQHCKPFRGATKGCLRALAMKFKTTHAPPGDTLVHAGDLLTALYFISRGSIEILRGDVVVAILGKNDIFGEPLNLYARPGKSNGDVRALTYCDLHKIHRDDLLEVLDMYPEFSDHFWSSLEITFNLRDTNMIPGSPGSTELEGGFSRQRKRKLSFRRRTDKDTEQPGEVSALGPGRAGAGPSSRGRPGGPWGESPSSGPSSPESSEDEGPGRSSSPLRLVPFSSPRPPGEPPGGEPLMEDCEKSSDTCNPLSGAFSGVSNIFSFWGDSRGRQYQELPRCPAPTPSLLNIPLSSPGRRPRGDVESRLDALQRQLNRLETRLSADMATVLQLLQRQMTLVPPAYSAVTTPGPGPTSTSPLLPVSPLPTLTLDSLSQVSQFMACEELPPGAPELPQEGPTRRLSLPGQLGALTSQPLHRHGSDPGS

SMILES | hERG current change (%, negative = inhibition) at 10uM [%]
Cc1ccc(C(=O)c2ccc(N3CCN(C)CC3)c([N+](=O)[O-])c2)cc1 | -68.8
O=Cc1sc(Nc2ccccc2)nc1Cl | -13.1
CCCOc1cccc(C(=O)Nc2cccc(NC(=O)c3ccco3)c2)c1 | -21.8
Cc1ccc(OCC(=O)N2CCN(C(=O)c3ccco3)CC2)cc1 | -37.7
O=C(Cn1c(=O)n(Cc2ccco2)c(=O)c2ccccc21)NCC1CCCO1 (stereo not drawn) | 2.5
CNCc1cc2ccc(C)cc2[nH]c1=O | -33.1
O=C(Nc1ccc(-c2nc3ccccc3[nH]2)cc1)c1ccc2c(c1)OCO2 | 6.85
COc1cc(CNc2ncc(-c3ccc(Cl)cc3)n2C)cc(OC)c1OC.O=C(O)C(=O)O | -66.9
O=C(CCS(=O)(=O)c1cccc2nonc12)Nc1ccc(Br)cc1 | 7.91
CCCS(=O)(=O)c1nc(S(=O)(=O)c2ccc(C)cc2)c(N2CCc3ccccc3C2)s1 | 5.34
CCCCn1c(SC(C)C(N)=O)nc2cc(C(=O)OC)ccc2c1=O (stereo not drawn) | -1.48
Cc1ccc(N(Cc2ccccc2)C(=O)c2ccc(Cl)c(S(=O)(=O)N3CCOCC3)c2)cc1 | -70.3
O=C(NCCc1ccc(Cl)cc1)C1CCN(c2cnccn2)CC1 | -35.3
Cc1cc(=O)[nH]c(N/N=C/c2ccc(Br)s2)n1 | -13.9
CCOC(=O)c1cnc(SCC(=O)Nc2nnc(CC)s2)nc1N | 8.46
Cc1cc(C)c2sc(N(CCCN(C)C)C(=O)COc3ccc(Cl)cc3)nc2c1.Cl | -1.13
Cc1ccc(-c2nnc(N3CCN(C(=O)CN4C(=O)c5ccccc5C4=O)CC3)c3ccccc23)cc1 | 6.37
Cc1onc(COc2ccccc2O)c1Br | 11.2
COc1ccccc1-c1cc(C(=O)NCc2ccc(Cl)cc2)no1 | 3.64
CC(OCCN1CCCC1)(c1ccc(F)cc1)c1ccc(F)cc1.Cl | -63.1
CCN1CCSc2ccc(C(=O)NCc3ccccc3F)cc21 | -20.8
COCCN=c1scc(-c2ccc3c(c2)NC(=O)CO3)n1/N=C(\C)c1ccc(O)cc1 | -8.23
CCN1CCN(Cc2ccc(OCc3ccccc3)c(OC)c2)CC1 | -17.7
COc1ccc(Br)cc1/C=N/N1C(=O)CSC1=S | 17.3

SMILES | hERG current change (%, negative = inhibition) at 10uM [%]
Cc1cccn2c(=O)c3cc(C(=O)NCc4ccc(F)cc4)c(=N)n(CC4CCCO4)c3nc12 (stereo not drawn) | -74
COc1ccc(Cl)cc1NC(=O)C(C)N1CCN(c2ccccn2)CC1 (stereo not drawn) | -18.3
CC(C)(C)c1ccc(C(=O)C2CCCN(C3CCC3)C2)cc1 (stereo not drawn) | -18.4
O=C(/C=C/c1ccco1)Nc1ccc(CN2CCOCC2)cc1 | -31.3
COc1ccc(S(=O)(=O)N2CCCCCC2)cc1C(=O)N1CCN(c2ccccc2C)CC1 | -48
Cn1c(=O)n(CCc2ccccc2)c(=O)c2c1nc1n2CCCN1c1ccccc1 | -20.7
COc1cc2ncnc(NCc3ccc(Cl)cc3)c2cc1OC | -31.2
O=C(CSc1ncnc2sccc12)Nc1ccccc1 | 21.2
CCOC(=O)C1(CCCc2ccccc2)CCN(C(=O)C2CCCN(C(N)=O)C2)CC1 (stereo not drawn) | -72.4
O=C(/C=C/c1ccc(Cl)cc1)NCCCn1ccnc1 | -55.8
CCOc1ccc2[nH]c(=O)c(C(c3nnnn3C3CCCCC3)N3CCN(CC)CC3)cc2c1 (stereo not drawn) | -40.3
COc1cc(OC)c(CN2CCCN(C)CC2)cc1Br | 18.1
COc1ccc(C(CNS(=O)(=O)c2ccc(C)cc2)N2CCN(C)CC2)cc1 (stereo not drawn) | -45.2
O=C(N/N=C/c1ccco1)c1ccc(OCc2ccccc2)cc1 | 10.9
CC1=CC(C)(C)NC(=S)N1c1cc(C)cc(C)c1 | 10.5
CCCC(c1nnnn1Cc1ccc(F)cc1)N1CCN(C)CC1 (stereo not drawn) | -2.88
CC1=C(C(=O)N2CCCCCC2)C2(CCC(C)CC2)OC1=O (stereo not drawn) | 2.11
Cc1ccc(SCc2cn3cccnc3n2)cc1 | 11.1
COc1ccccc1NC(=O)Cn1cnc2c1c(=O)n(C)c(=O)n2C | 17.9
CCC(C)[C@H](NC(=O)[C@H](Cc1ccccc1)n1c(=O)[nH]c2ccccc2c1=O)C(=O)NCC1CCC(C(=O)O)CC1 (stereo partly drawn) | 20.4
O=C(NCCCN1CCOCC1)c1cc(Cl)ccc1Cl | 11.5
Cc1ccc2cc(CNC(C)(C)C)c(=O)[nH]c2c1 | -19
COc1ccc(NC(C)=O)cc1C#N | 19.3
COC(=O)C1=C(C(=O)OC)[C@@H]2N(C)c3ccc(OC)cc3[C@@]23C[C@@H](C(=O)OC)N(C(=O)NC2CCCCC2)C3=N1 | -26

SMILES | hERG current change (%, negative = inhibition) at 10uM [%]
O=C(CCCCCn1c(=O)[nH]c2ccccc2c1=O)N1CCN(Cc2ccc3c(c2)OCO3)CC1 | -71.7
COc1ccc2c(c1)OC(O)(C(F)(F)F)CC2=O (stereo not drawn) | -5.68
O=C1CC2(CCCC2)C(=O)N1CN1CCN(S(=O)(=O)c2ccc(Cl)c(Cl)c2)CC1 | 3.53
CCN1CCN(c2cc(C)c3cc(NC(=S)NCc4cccs4)ccc3n2)CC1 | -59.7
CCOC(=O)c1c(C)n(C)c2ccc(OC(C)C(=O)OC)cc12 (stereo not drawn) | -10
CCCCn1nc(C(=O)Nc2cc(C(F)(F)F)ccc2N2CCOCC2)ccc1=O | -83.7
Cc1nnc(C)c2c(C)n(Cc3ccc4c(c3)OCO4)c(C)c12 | -71.4
COCCCNC(=S)N1CCN(c2ccc([N+](=O)[O-])cc2)CC1 | -68
Cc1ccc2c(c1)C1CN(C)CCC1N2C(=O)c1cccc(S(=O)(=O)N2CC(C)CC(C)C2)c1.Cl (stereo not drawn) | -44.8
CC(=O)Nc1nc(CC(C)C)cc(-c2ccccc2)c1C#N | 4.98
Cc1cccc(Nc2nc(N)nc(CN3CCN(Cc4ccc5c(c4)OCO5)CC3)n2)c1 | -75.2
Cc1cc(C)n(-c2nnc(N3CCN(c4ccccc4)CC3)nn2)n1 | -16
COC(=O)c1cc2sc(Cl)cc2n1CC(=O)N1CCCc2ccccc21 | -1.75
Cc1c(C)c(C)c(S(=O)(=O)NCCc2ccccn2)c(C)c1C | -7.95
O=C(Cn1ncc2c3ccccc3n(Cc3ccccc3)c2c1=O)NC1CCCC1 | 10.1
Cc1ccc(S(=O)(=O)N2CCN(Cc3nc4sc(C)c(C)c4c(=O)[nH]3)CC2)cc1 | 18.2
CC1(C)CC(CC(=O)NNc2nc(-c3ccccc3)cs2)C(=O)O1 (stereo not drawn) | -2.28
O=C(COc1ccccc1C(=O)NCC1CCCO1)Nc1ccc(Cl)cc1Cl (stereo not drawn) | -14
Cc1ccc(S(=O)(=O)N(Cc2ccccc2)c2ccccc2C(=O)N2CCCCC2)cc1 | -28.6
Cn1c(N)c(C(=O)COC(=O)CCCc2nc3ccccc3s2)c(=O)n(C)c1=O | 9.03
COC(=O)/C(C#N)=C\c1c(OC)[nH]c2ccccc12 | 14
O=C(CC1C(=O)NCCN1Cc1ccc(-c2ccccc2)cc1)NCCCn1ccnc1 (stereo not drawn) | 14
O=C(c1cnc2sccn2c1=O)N1CCN(c2ccccc2Cl)CC1 | -2.33
COc1cc(OC)c(C2=NOC(C(=O)N3CCN(C(=O)c4ccco4)CC3)C2)cc1Cl (stereo not drawn) | -35.3

SMILES | hERG current change (%, negative = inhibition) at 10uM [%]
O=C(CC12CC3CC(CC(C3)C1)C2)N1CCOCC1 | -1.47
CCn1c(SCC(=O)Nc2ccc(NC(=O)c3ccco3)cc2)nnc1-c1cccs1 | 11.9
COCCN1C(=O)C(=O)/C(=C(/O)c2ccc(S(=O)(=O)N3CCCCC3)cc2)C1c1ccc(OC)c(OC)c1 (stereo not drawn) | 8.21
CCOC(=O)N1CCN(C(=O)c2ccc(NS(C)(=O)=O)cc2)CC1 | -5.65
CC(C)[C@@H](C(=O)NCc1ccco1)N1C(=O)N2CCc3c([nH]c4ccccc34)[C@@]2(C)C1=O | -15.6
O=C(CSc1ncnc2c1nnn2Cc1ccc(F)cc1)NC1CCCCC1 | 11.8
O=C(CN(C(=O)c1csnn1)c1cccc2c1CCCC2)NCc1ccccc1 | -5.19
CC(C)(C)c1csc(NC(=O)c2cccs2)n1 | -16.3
COc1cc(S(=O)(=O)NCc2ccccn2)c(OC)cc1Cl | -1.73
CN(C)c1ccc(/C=C/c2ccc3ccccc3[n+]2C)cc1.[I-] | -59.9
CCOc1c(Cl)cc(/C=C/C(=O)N(CC)CC(=O)NCc2cccs2)cc1OC | -55.4
COc1ccc(OC)c(N(CC(=O)Nc2ccccc2)S(=O)(=O)c2ccccc2)c1 | 6.01
CCOC(=O)c1sc2nc(SCC#N)n(CC3CCCO3)c(=O)c2c1C (stereo not drawn) | -13.5
CCC(C)(C)NC(=O)C(c1ccc(OC)cc1)N(C(=O)CCC(=O)Nc1cc(C)on1)C(C)(C)C (stereo not drawn) | -27.1
CCCc1nnc(NC(=O)CCC(=O)N2CCN(CCOc3ccc(C)cc3)CC2)s1 | -51.2
Cc1ccc(C)c(S(=O)(=O)N2CCN(C(=O)CCC(=O)NCc3ccc(Cl)cc3)CC2)c1 | -65.1
COc1ccc(CCC(C)NCc2cc(OC)cc(OC)c2)cc1 (stereo not drawn) | -42.3
CCC(CC)NC(=O)c1cc2c(C)nn(Cc3ccccc3Cl)c2s1 | 10.9
Cc1cc(C)cc(OCC(=O)O/N=C(\N)Cc2ccc([N+](=O)[O-])cc2)c1 | -2.56
O=C(c1cccn2c(=O)c3cc(Cl)ccc3nc12)N1CCOCC1 | -52.9
CC(=O)CCc1ccc(Oc2nc(-c3cccnc3)nc3ccccc23)cc1 | 5.75

Source: paper PMC4336329 (PLoS ONE, 2015)
